Drawing on publication PMC8384837, “Expanding the binding specificity for RNA recognition by a PUF domain”, this text covers binding signal for 10 sequences.

Common to all, as to assay: yeast three-hybrid, YBZ-1, SC-Leu-His + 0.5 mM 3-AT, 4 days
What all share (conditions): tags: N-Gal4 AD-HA kept; label: inside an RPR1-promoter hybrid RNA with tandem MS2 sites; ssRNA

In assay [1] the target is PUM1 PUF domain R3-TWD (Homo sapiens, UniProt Q14671 828-1176, C935T;R936W;Q939D). In outline: (§1)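 Repeat regions from input (SC-Leu) and selection (SC-Leu-His + 0.5 mM 3-AT) plates were PCR-amplified and Illumina-sequenced after four days of growth. The cells were strain YBZ-1 with a LexA–MS2 coat fusion and a HIS3 reporter, co-expressing Pumilio-1 PUF domain libraries and matching RNA elements from a centromeric plasmid. The interaction score is the log change in variant frequency from input to selection, taken in log2 with a pseudocount of 1 for absent variants.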

The target of assay [2] is PUM1 PUF domain R3-WWS (Homo sapiens, UniProt Q14671 828-1176, C935W;R936W;Q939S). Summed up: as §1
In assay [3] the target is PUM1 PUF domain R8-HHP (Homo sapiens, UniProt Q14671 828-1176, N1122H;Y1123H;Q1126P). Summed up:
as §1

Assay [4] deals with PUM1 PUF domain R8-WFR (Homo sapiens, UniProt Q14671 828-1176, N1122W;Y1123F;Q1126R). Summed up:
as §1

Assay [5] concerns the target PUM1 PUF domain R3-RSD (Homo sapiens, UniProt Q14671 828-1176, C935R;R936S;Q939D). In outline: as §1
Assay [6] deals with PUM1 PUF domain R5-RFN (Homo sapiens, UniProt Q14671 828-1176, C1007R;R1008F;Q1011N). In outline:
as §1

Assay [7] addresses PUM1 PUF domain R5-GWY (Homo sapiens, UniProt Q14671 828-1176, C1007G;R1008W;Q1011Y). In outline: as §1
Assay [8] has as its target PUM1 PUF domain R7-KGV (Homo sapiens, UniProt Q14671 828-1176, S1079K;N1080G;E1083V). Summed up: as §1
Assay [9] deals with PUM1 PUF domain R4-EHT (Homo sapiens, UniProt Q14671 828-1176, N971E;Q975T). Summed up: as §1
The target of assay [10] is PUM1 PUF domain R1-NYV (Homo sapiens, UniProt Q14671 828-1176, S863N;R864Y;Q867V). In outline: as §1
PUM1 PUF domain R1-NYV, sequence (Q14671 828-1176 S863N/R864Y/Q867V): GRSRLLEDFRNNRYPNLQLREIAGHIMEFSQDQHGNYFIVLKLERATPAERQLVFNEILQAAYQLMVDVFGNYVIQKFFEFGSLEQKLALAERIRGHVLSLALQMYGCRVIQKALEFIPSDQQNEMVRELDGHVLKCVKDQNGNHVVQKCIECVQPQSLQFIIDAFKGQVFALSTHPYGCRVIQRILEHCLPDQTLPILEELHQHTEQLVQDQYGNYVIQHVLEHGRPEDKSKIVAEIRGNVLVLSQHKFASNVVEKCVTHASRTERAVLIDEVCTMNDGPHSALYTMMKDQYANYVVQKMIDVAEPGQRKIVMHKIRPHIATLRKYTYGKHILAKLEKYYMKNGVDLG

PUM1 PUF domain R8-WFR, sequence (Q14671 828-1176 N1122W/Y1123F/Q1126R): as the sequence (Q14671 828-1176 S863N/R864Y/Q867V) above, with N36S, Y37R, V40Q, N295W, Y296F, Q299R counted along it
PUM1 PUF domain R5-RFN, sequence (Q14671 828-1176 C1007R/R1008F/Q1011N): as the sequence (Q14671 828-1176 S863N/R864Y/Q867V) above, with N36S, Y37R, V40Q, C180R, R181F, Q184N counted along it
PUM1 PUF domain R3-WWS, sequence (Q14671 828-1176 C935W/R936W/Q939S): as the sequence (Q14671 828-1176 S863N/R864Y/Q867V) above, with N36S, Y37R, V40Q, C108W, R109W, Q112S counted along it
PUM1 PUF domain R3-RSD, sequence (Q14671 828-1176 C935R/R936S/Q939D): as the sequence (Q14671 828-1176 S863N/R864Y/Q867V) above, with N36S, Y37R, V40Q, C108R, R109S, Q112D counted along it
PUM1 PUF domain R7-KGV, sequence (Q14671 828-1176 S1079K/N1080G/E1083V): as the sequence (Q14671 828-1176 S863N/R864Y/Q867V) above, with N36S, Y37R, V40Q, S252K, N253G, E256V counted along it
PUM1 PUF domain R5-GWY, sequence (Q14671 828-1176 C1007G/R1008W/Q1011Y): as the sequence (Q14671 828-1176 S863N/R864Y/Q867V) above, with N36S, Y37R, V40Q, C180G, R181W, Q184Y counted along it
PUM1 PUF domain R4-EHT, sequence (Q14671 828-1176 N971E/Q975T): as the sequence (Q14671 828-1176 S863N/R864Y/Q867V) above, with N36S, Y37R, V40Q, N144E, Q148T counted along it
PUM1 PUF domain R3-TWD, sequence (Q14671 828-1176 C935T/R936W/Q939D): as the sequence (Q14671 828-1176 S863N/R864Y/Q867V) above, with N36S, Y37R, V40Q, C108T, R109W, Q112D counted along it
PUM1 PUF domain R8-HHP, sequence (Q14671 828-1176 N1122H/Y1123H/Q1126P): as the sequence (Q14671 828-1176 S863N/R864Y/Q867V) above, with N36S, Y37R, V40Q, N295H, Y296H, Q299P counted along it

Turning to “GGCUAGAACUAGUGGAUCCCCCGGCGCCCGGCGGCUCGAGCCCGGGUAAGUGUAAGUAGUCUGCAUGCCGCCGGGCGCCAUGCCUGCAGGUCGACUCUAGAAAACAUG”, the binding signal is 2.42 log2 enrichment (interaction score) in assay [1] and 5.24 log2 enrichment (interaction score) in assay [2].
In the case of “GGCUAGAACUAGUGGAUCCCCCGGCGCCCGGCGGCUCGAGCCCGGGUAAGGGUAAAUAGUCUGCAUGCCGCCGGGCGCCAUGCCUGCAGGUCGACUCUAGAAAACAUG”, the binding signal in [3] was 2.56 log2 enrichment (interaction score).
Turning to “GGCUAGAACUAGUGGAUCCCCCGGCGCCCGGCGGCUCGAGCCCGGGUAAGUGUAAAUAGUCUGCAUGCCGCCGGGCGCCAUGCCUGCAGGUCGACUCUAGAAAACAUG”, the binding signal in [2] was 2.73 log2 enrichment (interaction score); in assay [4], 4.29 log2 enrichment (interaction score).
For the sequence “GGCUAGAACUAGUGGAUCCCCCGGCGCCCGGCGGCUCGAGCCCGGGUAAGCGUAAAUAGUCUGCAUGCCGCCGGGCGCCAUGCCUGCAGGUCGACUCUAGAAAACAUG”, the binding signal in assay [4] was 4.73 log2 enrichment (interaction score).
“GGCUAGAACUAGUGGAUCCCCCGGCGCCCGGCGGCUCGAGCCCGGGUAAGUGUAAUUAGUCUGCAUGCCGCCGGGCGCCAUGCCUGCAGGUCGACUCUAGAAAACAUG”: the binding signal in [5] was 3.6 log2 enrichment (interaction score).
In the case of “GGCUAGAACUAGUGGAUCCCCCGGCGCCCGGCGGCUCGAGCCCGGGUAAGUGUGAAUAGUCUGCAUGCCGCCGGGCGCCAUGCCUGCAGGUCGACUCUAGAAAACAUG”, the binding signal in assay [6] is 3.16 log2 enrichment (interaction score); in assay [7], 2.71 log2 enrichment (interaction score).
Regarding “GGCUAGAACUAGUGGAUCCCCCGGCGCCCGGCGGCUCGAGCCCGGGUAAGUUUAAAUAGUCUGCAUGCCGCCGGGCGCCAUGCCUGCAGGUCGACUCUAGAAAACAUG”, the binding signal in assay [8] is 3.27 log2 enrichment (interaction score).
With “GGCUAGAACUAGUGGAUCCCCCGGCGCCCGGCGGCUCGAGCCCGGGUAAGUGUUAAUAGUCUGCAUGCCGCCGGGCGCCAUGCCUGCAGGUCGACUCUAGAAAACAUG”, the binding signal in [6] was 3.08 log2 enrichment (interaction score).
For “GGCUAGAACUAGUGGAUCCCCCGGCGCCCGGCGGCUCGAGCCCGGGUAAGUGUAUAUAGUCUGCAUGCCGCCGGGCGCCAUGCCUGCAGGUCGACUCUAGAAAACAUG”, the binding signal in [9] was 2.46 log2 enrichment (interaction score).
With “GGCUAGAACUAGUGGAUCCCCCGGCGCCCGGCGGCUCGAGCCCGGGUAAGUGUAAAUUGUCUGCAUGCCGCCGGGCGCCAUGCCUGCAGGUCGACUCUAGAAAACAUG”, the binding signal in [10] was 3.91 log2 enrichment (interaction score).
